Source: PubChem (several laboratories)
HGIII-sPLA2 inh = Inhibits HGIII-sPLA2 liposome hydrolysis, primary screen; QFRET BODIPY PC-A2 liposome hydrolysis, fluorescence; inhibition, % at 12.2 µM; 370,000 tested, 0.56% active;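 active means inhibition above mean plus 3 SD of compounds lying within the high and low control bounds, cut at about 19% in these data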;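 further: 0% = median of test compound wells and 100% = no enzyme DMSO wells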
ARNT-TACC3 inh = disrupts binding between human ARNT and TACC3; Q9Y6A5; AlphaScreen His-ARNT PAS-B/GST-TACC3 binding, luminescence; TACC3 fragment carries E629A point mutation; inhibition, % at 9.99 µM; 390,000 tested, 0.66% active; AID 623870;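 active means mean inhibition of replicates at least 50% and at least half of replicates each reaching 50%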;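 further: 0% = complete ARNT plus TACC3 wells and 100% = ARNT alone without TACC3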
NadD inh = NadD (S. aureus) enzyme inhibition | purified NadD enzyme, colorimetric absorbance read-out | inhibition, % at 20 µM | 360,000 tested, 0.78% active | AID 602399; in the data active means inhibition above about 26%
DAGLB inhibitor = diacylglycerol lipase beta (human) inhibition | Q8NCG7 | HEK293T DAGLB membrane lysate, EnzChek fluorogenic substrate | inhibition, % at 5.17 µM | 340,000 tested, 0.059% active | AID 504411; in the data active means inhibition above about 34%;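 further: 0% = enzyme with vehicle and 100% = wells lacking enzyme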
Target sequence (Q8NCG7 whole entry, looked up): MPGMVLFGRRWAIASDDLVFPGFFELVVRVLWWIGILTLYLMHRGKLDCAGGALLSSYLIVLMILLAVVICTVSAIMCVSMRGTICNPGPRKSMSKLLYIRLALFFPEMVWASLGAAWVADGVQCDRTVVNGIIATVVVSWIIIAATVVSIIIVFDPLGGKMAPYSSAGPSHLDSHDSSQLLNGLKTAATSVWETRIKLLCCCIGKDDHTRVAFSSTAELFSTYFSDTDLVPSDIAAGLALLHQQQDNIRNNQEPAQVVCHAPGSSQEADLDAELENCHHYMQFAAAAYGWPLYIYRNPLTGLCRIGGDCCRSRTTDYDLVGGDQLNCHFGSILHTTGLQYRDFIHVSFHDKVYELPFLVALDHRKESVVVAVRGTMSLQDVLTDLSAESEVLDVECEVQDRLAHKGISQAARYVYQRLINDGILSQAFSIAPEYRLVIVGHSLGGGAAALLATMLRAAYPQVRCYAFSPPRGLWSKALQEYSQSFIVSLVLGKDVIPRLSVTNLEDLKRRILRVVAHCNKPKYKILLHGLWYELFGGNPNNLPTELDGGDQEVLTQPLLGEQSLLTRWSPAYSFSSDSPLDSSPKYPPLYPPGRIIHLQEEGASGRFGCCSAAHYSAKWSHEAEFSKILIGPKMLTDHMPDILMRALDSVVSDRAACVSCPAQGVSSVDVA
Neddyl block = cullin neddylation inhibition | TR-FRET cullin neddylation, biochemical | inhibition, % at 25 µM | 360,000 tested, 0.58% active | AID 651699; in the data active means inhibition above about 36%
Neddyl conf = cullin neddylation inhibition, confirmation; shares compounds with Neddyl block; TR-FRET cullin neddylation biochemical assay; calls only at 25 µM; 1,800 tested, 13% active; in the data active means inhibition above about 40%;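 further: neddylation substrate is the cullin 1 ring ligase complex with SKP2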
An asterisk follows results filed as active; i = inactive; x = not tested or not shown; + = active, no number. Hits are enriched below; roughly 2% of the tested compounds scored in any of these assays.

SMILES	HGIII-sPLA2 inh	ARNT-TACC3 inh	NadD inh	DAGLB inhibitor	Neddyl block	Neddyl conf
O=C(c1cnn2c(C(F)F)cc(-c3ccccc3)nc12)N1CCc2ccccc2C1	-2	-3	-1	-2	48*	i
CCOc1ccc(-c2cc(C(=O)N/N=C(\C)c3cccnc3)c3ccccc3n2)c(OCC)c1	4	-3	13	-6	52*	i
CCOC(=O)C1=C(C)N=c2s/c(=C/c3cccc([N+](=O)[O-])c3O)c(=O)n2C1c1ccccc1 (configuration not stated)	-3	60*	23	10	-25	x
C[C@@H]1CN([C@H](C)CO)S(=O)(=O)c2ccc(C#CC3CCCC3)cc2O[C@H]1CN(C)Cc1cccnc1	x	14	x	x	x	x
CCc1ccc2nc(N3CCN(C)CC3)c(C#N)cc2c1	-5	-3	-2	1	43*	i
COc1ccc(S(=O)(=O)n2oc(=O)cc2-c2ccccc2)cc1	10	15	3	0	-6	x
O=C(Cn1nnc(-c2cc(C(F)(F)F)cc(C(F)(F)F)c2)n1)NNC(=S)Nc1ccc(Cl)cc1	7	1	9	8	59*	i
CC(=O)c1ccc2c3c(cccc13)CC2	-4	x	0	-4	38*	i
Oc1c(CN2CCOCC2)cc(CN2CCOCC2)c(O)c1O	1	13*	1	0	5	x
C/C=C(\C)C(=O)O[C@H](c1cc2ccc(=O)oc2cc1OC)[C@@H](O)C(C)(C)O	5	-1	-3	-3	37*	i
Cc1nc2ncccn2c1-c1csc(Nc2ccc(S(N)(=O)=O)cc2)n1	1	9	-2	-1	-11	x
Cc1cccc(-c2nnc(SCC(=O)N3c4ccccc4CCc4ccccc43)n2C)c1	-12	21	9	-3	5	x
O=C1c2cccnc2-c2ncccc21	3	29	-7	-1	-39	x
C[C@H](CO)N1C[C@H](C)[C@@H](CN(C)CC2CCOCC2)Oc2ncc(C#Cc3ccncc3)cc2C1=O	x	-2	x	x	x	x
COCC(=O)N(C)C[C@@H]1Oc2ncc(C3=CCCC3)cc2C(=O)N([C@@H](C)CO)C[C@H]1C	x	-6	x	x	x	x
O=C(Nc1ccc2nc(-c3ccccc3)oc2c1)c1ccco1	1	x	-7	-5	38*	i
COCCCNC(=S)N(CCO)Cc1cc2cc3c(cc2[nH]c1=O)OCO3	1	4	6	-1	40*	i
C[C@H]1CN([C@@H](C)CO)C(=O)c2cc(-c3ccc(C#N)cc3)cnc2O[C@@H]1CN(C)C(=O)CC1CC1	x	-7	x	x	x	x
Cc1cccc(NS(=O)(=O)c2ccc(C3CCCCC3)cc2)c1	-37	6	-1	-15	5	x
Cc1ccc(S(=O)(=O)[N-]c2nc3ccccc3nc2-n2cc[n+](CCC(C)C)c2)cc1	-6	-4	7	1	44*	i
COc1ccc(/C=N/NC(=O)c2nonc2C)cc1	7	-3	0	0	-11	x
O=C(COc1ccc2ccc(=O)oc2c1)Nc1ccc(CCO)cc1	2	-33	-5	2	10	x
COc1ccc(NC(=S)NCc2ccco2)cc1	-3	x	3	1	-4	x
NC(CSC1(c2ccc(F)cc2)c2ccccc2-c2ccccc21)C(=O)O (configuration not stated)	-2	x	27	-8	-15	x
Cc1ccc(-c2c(C(=O)N/N=C/c3c[nH]c4ccccc34)nnn2-c2nonc2N)cc1	-38	x	9	4	49*	i
SMILES	HGIII-sPLA2 inh	ARNT-TACC3 inh	NadD inh	DAGLB inhibitor	Neddyl block	Neddyl conf
Cn1c(=O)c(-c2ccccc2)nc2ccccc21	8	-1	-1	2	58*	+
CN1C(=O)c2cc(NC(=O)c3ccc(F)cc3)ccc2OC[C@@H]2O[C@H](CC(=O)NC3CCC3)CC[C@H]21	x	0	x	x	x	x
Cc1cc(C)n2nc(C(=O)N3CCCC(N4CCN(c5ccccc5C)CC4)C3)cc2n1 (configuration not stated)	-2	6	0	2	47*	i
CN1C(=O)c2cc(NC(=O)Cc3ccccc3)ccc2OC[C@@H]2O[C@@H](CC(=O)NCC3CC3)CC[C@H]21	x	2	x	x	x	x
Cc1noc(C)c1NC(=O)Nc1ccc2c(c1)CC(=O)N([C@H](C)CO)C[C@H](C)[C@H](CN(C)C(=O)Nc1ccc(F)cc1)O2	x	-2	x	x	x	x
CN(C)CC(=O)Nc1ccc2c(c1)[C@@H]1C[C@H](CC(=O)NCCc3ccccc3)O[C@H](CO)[C@@H]1O2	x	-10	x	x	x	x
CCCNC(=O)C[C@H]1CC[C@H]2[C@H](COc3ccc(NC(=O)Nc4cccc(C)c4)cc3C(=O)N2C)O1	x	1	x	x	x	x
O=C(Cc1ccc(Cl)cc1)NNC(=S)NC(=O)c1cccs1	15	-1	-2	0	53*	i
